Bioassay records deposited in PubChem by National Center for Advancing Translational Sciences (NCATS).
RORgamma inh – qHTS for inhibitors of ROR gamma transcriptional activity. Drosophila S2 Gal4-RORgamma UAS-luciferase reporter, 20 h. Potency, µM (series often up to 53.6 µM), hits mostly inhibitors. 5.4% of 310,000 active. AID 2551, 2010; also: nearly all actives have a fitted effect of over 60% in size
Target sequence (P51450 whole entry, looked up, the tested form may be a part): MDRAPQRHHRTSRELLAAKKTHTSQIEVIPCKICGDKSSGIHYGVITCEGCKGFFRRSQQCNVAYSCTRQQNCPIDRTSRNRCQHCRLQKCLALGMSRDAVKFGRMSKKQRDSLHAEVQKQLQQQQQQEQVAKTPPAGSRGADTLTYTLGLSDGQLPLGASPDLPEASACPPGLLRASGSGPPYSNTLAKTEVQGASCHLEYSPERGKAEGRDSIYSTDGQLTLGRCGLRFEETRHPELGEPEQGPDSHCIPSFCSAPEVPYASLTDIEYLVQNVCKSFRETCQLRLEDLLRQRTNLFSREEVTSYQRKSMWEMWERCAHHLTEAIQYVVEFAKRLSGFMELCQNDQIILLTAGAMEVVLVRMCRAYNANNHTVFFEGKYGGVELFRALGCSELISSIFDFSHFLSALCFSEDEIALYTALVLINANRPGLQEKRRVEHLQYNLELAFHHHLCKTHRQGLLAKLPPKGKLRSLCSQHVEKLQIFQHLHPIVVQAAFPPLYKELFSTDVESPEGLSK
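Stably transfected Drosophila Schneider cells are the test system, with ROR gamma fused to Gal4 and luciferase under UAS control; luminescence is read after 20 hr of 700 uM copper sulfate induction at ambient temperature.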
HEK293 tox – qHTS of GLP-1 Receptor Inverse Agonists: Cytotox Screen | HEK293 cAMP-luciferase reporter cells, luminescence, 24 h | Potency, µM (highest dose often 38.3 µM), hits mostly inhibitors | 0.13% of 410,000 active;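 also: loss of luciferase light is scored as toxicity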
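Seeding density was 200 cells/uL; after overnight-length (12 h) culture, 23 nL compounds went on for 24 h at 37 °C. Readout used a luciferase detection reagent, luminescence taken after 12 min at room temperature.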
GLP1R inv ag – qHTS of GLP-1 Receptor Inverse Agonists (Inhibition Mode) | Glucagon-like peptide 1 receptor (Homo sapiens), P43220 | HEK293 GLP-1R CRE-luciferase, luminescence, 24 h; GLP-1R form is constitutively active | Potency, µM (titrated, usually from 38.3 µM), hits mostly inhibitors | 1.6% of 410,000 active | AID 624417, 2012; also: nearly all actives have a fitted effect of over 55% in size
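Luminescence readout: a drop in cAMP-driven luciferase signal flags inverse agonism at a constitutively active GLP-1R stably expressed in HEK293. Compound exposure lasted 24 hr at 37 deg C, 5% CO2.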
VP16 counter – VP16 counterscreen qHTS for inhibitors of ROR gamma transcriptional activity; 3.5% of 310,000 active; Drosophila S2 Gal4-VP16 UAS-luciferase, luminescence, 20 h; Potency, µM (top dose mostly 53.6 µM), actives largely listed as inhibitors;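 also: Gal4-VP16 expression switched on by copper sulfate through the metallothionein promoter; nearly all actives have a fitted effect of over 50% in size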
GLP-1R agonist – qHTS of GLP-1 Receptor Agonists | 0.007% of 380,000 active | Glucagon-like peptide 1 receptor (Homo sapiens), P43220 | Potency, µM (top dose mostly 45.6 µM), actives largely listed as activators | HEK293 GLP-1R CRE-luciferase, luminescence, 4-6 h; cells express a hypersensitive GLP-1R form | AID 624172, 2012
Of the large screens only hits and unclear results are named; the others gave an inactive call. Most compounds without a hit are left out; they make up all but 5.9% or so of the library. Calls follow the shape of the dose curve; as a rule, active = well fitted curve in the direction sought with a large enough effect; inconclusive = small, poorly fitted or top-dose-only effect, or another doubt; inactive = no such curve, though single readings can be large; an effect the other way counts as inactive or inconclusive.

O=C(/C=C\c1ccco1)NC(=S)Nc1ccccc1O	RORgamma inh 22µM, VP16 counter inconclusive
O=C(NCC(=O)N1CCN(C(c2ccccc2)c2ccccc2)CC1)c1ccccc1F	GLP1R inv ag 8.9µM
CCOc1ccc(CNS(=O)(=O)c2ccc3c(c2)CC(C)N3C(C)=O)cc1OC (configuration not stated)	none (no result: RORgamma inh, VP16 counter, GLP-1R agonist)
Cc1c(CC(=O)NCCCC(=O)O)c(=O)oc2cc3c(cc12)CCC(C)(C)O3	RORgamma inh 5µM, VP16 counter 7.1µM
CCc1nnc(NC(=O)c2ccc(S(=O)(=O)N3CCCC(C)C3)cc2)o1 (configuration not stated)	RORgamma inh 0.22µM, GLP1R inv ag inconclusive, VP16 counter 0.63µM
CCN(c1ccccc1)C(CNS(=O)(=O)c1ccccc1)c1ccccc1 (configuration not stated)	GLP1R inv ag 10µM (no result: RORgamma inh, VP16 counter, GLP-1R agonist)
COc1ccc(C(=O)/C(=C/c2cccs2)c2nc3ccccc3o2)cc1	RORgamma inh 3.2µM, GLP1R inv ag 11µM, VP16 counter inconclusive
Brc1csc(C=Nc2ccc3c(c2)OCCOCCOCCOCCO3)c1	none
Cc1ccc(-c2onc(C)c2C)cc1S(=O)(=O)N1CCC(C)CC1	GLP1R inv ag inconclusive (no result: RORgamma inh, VP16 counter, GLP-1R agonist)
COc1ccc2ccc3c(c2c1)N=C[C@]1(O3)N(C)c2ccccc2C1(C)C	RORgamma inh 13µM, HEK293 tox inconclusive, GLP1R inv ag inconclusive, VP16 counter inconclusive
CC(C)NC(=O)NC(=O)COC(=O)c1ccccc1O	none
CC(C)(C)c1ccc(OCCSc2nc(-c3cccs3)nc3cc(=O)[nH]n23)cc1	none (no result: RORgamma inh, VP16 counter, GLP-1R agonist)
C(=N\Nc1nc2ccccc2[nH]1)/c1cccc2cccnc12	RORgamma inh 0.35µM, VP16 counter 2.2µM
Oc1c(Cl)cc(Cl)cc1C1=NNC(c2ccc(Cl)cc2)C1 (configuration not stated)	RORgamma inh 8.9µM, GLP1R inv ag inconclusive
CCOC(=O)c1c(NC(=O)COc2cccc(C(F)(F)F)c2)sc2c1CCCCC2	none (no result: RORgamma inh, VP16 counter, GLP-1R agonist)
CC(C)C(=O)N1CCN(c2nc(-c3ccc(Cl)cc3)cs2)CC1	none
COC(=O)c1ccc(OCC2c3cc(OC)c(OC)cc3CCN2C(=O)COc2ccc(Cl)cc2)cc1 (configuration not stated)	none (no result: RORgamma inh, VP16 counter)
Cc1cccc(NC(=O)NCCc2ccc(Cl)cc2)c1	GLP1R inv ag inconclusive
Cc1cc(NC(=O)CC2CCCC2)ccc1Br	GLP1R inv ag 8.9µM
Cc1ccc(NC(=O)c2c(C)nn(-c3ccccc3)c2-n2cccc2)c(Cl)c1	none (no result: RORgamma inh, VP16 counter, GLP-1R agonist)
COc1ccc(Cl)cc1NC(=O)c1[nH]nc(OC)c1[N+](=O)[O-]	RORgamma inh 3.5µM
O=C(c1cccs1)c1cn(CCOc2ccccc2Cl)c2ccccc12	GLP1R inv ag inconclusive (no result: RORgamma inh, VP16 counter, GLP-1R agonist)
COC(=O)c1nnc(C(=O)NCc2ccccc2)c2[nH]c3ccccc3c12	none (no result: HEK293 tox, GLP1R inv ag, GLP-1R agonist)
CC1=C2[C@H](/C=C(\C)C(=O)O)CC[C@@H](C)[C@H]2CC1	none (no result: HEK293 tox, GLP1R inv ag, GLP-1R agonist)
CCCCn1c(-c2ccco2)n[nH]c1=S	RORgamma inh 4.5µM, GLP1R inv ag inconclusive, VP16 counter 7.1µM
COc1ccc(NC2=Nc3cccc4cccc2c34)cc1OC	none
CCc1cccc(CC)c1-n1c(SCC(=O)N2CCCc3ccccc32)nc(O)cc1=O	GLP1R inv ag 10µM (no result: RORgamma inh, VP16 counter)
Cc1cc(C(=O)Nc2nc3ccc(S(C)(=O)=O)cc3s2)c(C)o1	RORgamma inh 1.1µM, VP16 counter inconclusive
COc1ccc(OC)c(NC(=S)NCCSc2ccc(C)cc2)c1	RORgamma inh 14µM, GLP1R inv ag inconclusive, VP16 counter inconclusive
CCN(c1ccccc1)S(=O)(=O)c1ccc(C(=O)Nc2nnc(COC)o2)cc1	RORgamma inh 0.56µM, VP16 counter 1.3µM
CN(C)C(=S)NC(=O)C12CC3CC(C)(CC(C)(C3)C1)C2	RORgamma inh 5µM, VP16 counter 22µM
COc1cc(OC)cc(-c2nnc(NC(=O)Cc3ccc(F)cc3)o2)c1	RORgamma inh 0.71µM, VP16 counter 0.63µM
Cc1cc(N2CCOCC2)nc2ccc(NC(=S)NC(C)C)cc12	RORgamma inh 10µM, VP16 counter inconclusive
O=C(CCN1CCc2ccccc2C1)c1ccc2c(c1)OCCO2	RORgamma inh 3.2µM, HEK293 tox inconclusive, VP16 counter 4.5µM
N/C(Cn1nnc(-c2ccccc2)n1)=N\O	none
CCOC(=O)OCC1OC(CCc2ccccc2)CCC1Oc1ccc(OC)cc1 (configuration not stated)	none (no result: HEK293 tox, GLP1R inv ag, GLP-1R agonist)
O=[N+]([O-])c1ccc(O)c(-c2ccnc3cc(-c4ccccc4)nn23)c1	GLP1R inv ag inconclusive (no result: RORgamma inh, VP16 counter)
COc1cccc(O)c1CN1CCC(C(=O)Nc2ccc(Oc3cccnc3)cc2)CC1	GLP1R inv ag inconclusive
CC(C)CNC(=S)NNC(=O)c1ccc2c(c1)OCO2	RORgamma inh inconclusive
COc1ccc(C(=O)NC(=S)N(C)C2CCCCC2)cc1	RORgamma inh 2µM, HEK293 tox inconclusive, GLP1R inv ag inconclusive, VP16 counter 4µM
CC(C)COc1ccc(C(=O)N/N=C/c2ccoc2)cc1	RORgamma inh 18µM, VP16 counter 14µM
C=CCO/N=C(/C)c1c(O)c(CC)c(-c2ccccc2)n(-c2ccccc2)c1=O	GLP1R inv ag inconclusive
O=C(Nc1nc2ccccc2s1)c1cc2c(s1)-c1ccccc1OC2	VP16 counter inconclusive
COc1ccc(-c2csc(Nc3ncccc3C)n2)cc1	RORgamma inh inconclusive, GLP1R inv ag inconclusive
Cc1ccc(-n2ncc3c(N4CCN(Cc5ccccc5)CC4)ncnc32)cc1C	none (no result: RORgamma inh, VP16 counter, GLP-1R agonist)
CCc1ccccc1NC(=O)c1cc(S(=O)(=O)N(CC)c2ccccc2)ccc1F	GLP1R inv ag 11µM (no result: RORgamma inh, VP16 counter, GLP-1R agonist)
Cc1ccc(/C=N/Nc2nc3ccccc3[nH]2)s1	RORgamma inh 4.5µM, HEK293 tox inconclusive, GLP1R inv ag inconclusive, VP16 counter 5µM
N/C(Cc1ccc(Cl)cc1)=N\OC(=O)c1ccccc1	HEK293 tox inconclusive, GLP1R inv ag inconclusive
Cc1cc(-n2c(C)cc(C(=O)CSc3ncnc4ccccc34)c2C)no1	RORgamma inh inconclusive, GLP1R inv ag inconclusive, VP16 counter 5.01µM
Cc1ccc(-c2n[nH]c(=S)n2/N=C/C=C\c2ccccc2[N+](=O)[O-])cc1	RORgamma inh inconclusive
